The campaign covered roughly 65,000 compounds. About 2,100 (3.2%) showed an effect of 50% or more. The median lay at about -52%. The list comes from a sample in which strong results are over-represented; it also holds similar structures and randomly drawn compounds.

The assay relates to Plasmodium falciparum. As to the kind of experiment: Screen against P. falciparum Asexual Blood Stage (ABS), at 5uM. The settings on record: tested at 5 uM. Format: functional, Dd2.
Turning to `CC(=O)N1CC[C@@]2(O)CCCC[C@H]2[C@@H]1c1ccc2c(c1)OCO2`, the INHIBITION was -87.3%.

Turning to `CCc1c(-c2ccccc2)nc2c(c(C)c(C)n2CCN(C)C)c1N`, the INHIBITION came out at 67.6%.

With `COc1cc(C2c3c(n[nH]c3C)N=C3COC(=O)C32)cc2c1OCO2` (stereo not drawn), the INHIBITION is recorded as -31.7%.

Consider `CCCc1cncnc1N1CCC2(CCC(=O)N(CCCO)C2)CC1`, for which the INHIBITION is listed as -6.89%.

Take `COc1cc(Cl)cc(CN2CCCC(N3CCOCC3)C2)c1OC` (stereo not drawn): the INHIBITION was -126%.

For the compound `O=C(NCc1ccco1)[C@H]1CC[C@@H]2[C@@H](CCN2Cc2nccs2)O1`, the INHIBITION is recorded as -11.2%.

Consider `Cc1n[nH]cc1CNC1CCN(c2ccc(F)cc2)CC1`, for which the INHIBITION stood at -38.1%.

Regarding `COc1cc(C)sc1C(=O)NCCNc1ccccc1`, the INHIBITION is 18.7%.

On to `NC(=O)CN1CCC(c2cncc(-c3cccc(Cl)c3)n2)CC1`, for which the INHIBITION stood at 67.6%.

`O[C@H]1CC[C@@H](Cc2cc(-c3ccccc3)on2)O[C@@H]1CNCC1CC1`: the INHIBITION is recorded as 39.2%.

In the case of `CN(C)CC1(O)CCN(S(=O)(=O)c2ccc(F)cc2)C1` (stereo not drawn), the INHIBITION is reported as 36.6%.

`O=C(COc1coc(CN2CCOCC2)cc1=O)Nc1ccc(Cl)cc1`: the INHIBITION is listed as -117%.

As to `O=C(C1CCCC1)N1CCC(C2CCN(Cc3ccc(Cl)cc3)C2)CC1` (stereo not drawn), the INHIBITION worked out at 64.3%.

With `Cc1ccc(CN2Cc3c(C(=O)N(C)C)nn(C)c3C2)s1`, the INHIBITION is listed as -70.8%.

In the case of `O=C(O)CNc1cc(-c2nccnc2N2CCCC2)c2cc[nH]c2n1`, the INHIBITION is listed as -6.02%.

For `Cc1cccc(-c2noc(CN3CCOC(Cn4cccn4)C3)n2)c1` (stereo not drawn), the INHIBITION is listed as 51.2%.

In the case of `Cc1ccccc1C(C)N(C)Cc1nc2c(cnn2C)c(=O)[nH]1` (stereo not drawn), the INHIBITION was -198%.

In the case of `CCn1cc(NC(=O)CN2CCC(Oc3ccc(F)cc3)CC2)c(C)n1`, the INHIBITION is -33.8%.

In the case of `Cc1cc(C)n(C2CN(CC(O)c3ccc(C(F)(F)F)cc3)C2)n1` (stereo not drawn), the INHIBITION is given as 65.4%.

In the case of `CCc1ccc(C(C)NC(=O)CN(C)Cc2ccc(C)o2)cc1` (stereo not drawn), the INHIBITION was 13.3%.

With `CCCN(C(=O)c1cnccn1)c1nc2c(s1)CCc1c-2cnn1C`, the INHIBITION was -28.8%.

Consider `Nc1ncc(-c2ccc(F)cc2)c(C2CCCNC2)n1` (stereo not drawn), for which the INHIBITION is 50.3%.

In the case of `O=C1Nc2ccccc2CN(CC2CC2)C12CCNC2` (stereo not drawn), the INHIBITION was -2.03%.

For the compound `CN(Cc1ccccc1CNC(=O)C1CNC(=O)N1)C1CCCCC1` (stereo not drawn), the INHIBITION is recorded as -35%.

Turning to `CN(C)CC(=O)N1CCC2(CC(=O)N(c3cccc(C#N)c3)C2)C1` (stereo not drawn), the INHIBITION is given as -30%.

Take `Cc1cc(NCC2CC(=O)Nc3ccccc32)nc(C)n1` (stereo not drawn): the INHIBITION is reported as -151%.

For `COc1ccccc1OCCNCc1c(C(C)C)nn(C)c1N(C)C`, the INHIBITION was 60.1%.

For the compound `Cc1ccc(CN2CCc3ncnc(OC(C)C)c3CC2)s1`, the INHIBITION was 0.437%.

In the case of `CCOc1ccc(OCC)c(NCc2cc(C)on2)c1`, the INHIBITION is given as -105%.

As to `CC(C)c1noc(CCC(=O)N2CCSCC2)n1`, the INHIBITION is -159%.

For the compound `c1ccc(N2CCOC3(CCCN(c4ncccn4)C3)C2)nc1` (stereo not drawn), the INHIBITION is given as -101%.

As to `COC(=O)c1ccc(-c2noc(CN(CCO)Cc3cccs3)n2)cc1`, the INHIBITION is listed as -63.8%.

In the case of `CC(C)c1cc(NC(=O)c2ccc([S+]([O-])C(C)C)cc2)[nH]n1` (stereo not drawn), the INHIBITION was -172%.

On to `Cc1nnc(N2CC[C@H](OCC3CC3)[C@@H](Cc3ccccc3)C2)s1`, for which the INHIBITION was -3.27%.

As to `Cc1nccc(N[C@H]2CN(C(=O)CCN3CCCC3=O)C[C@@H]2C(C)C)n1`, the INHIBITION is on record as -132%.

As to `CC1CCCN1C1CCN(C(=O)c2cccc(F)c2)CC1` (stereo not drawn), the INHIBITION is given as -14.6%.

Consider `COCCN1CCCCC12CC(=O)N(c1cccc(C#N)c1)C2` (stereo not drawn), for which the INHIBITION is -132%.

With `CCc1[nH]c2c(CNC(=O)C3CCCN(C)C3)cc(C)cc2c1C` (stereo not drawn), the INHIBITION is given as 0.72%.

For the compound `NC(=O)C(c1ccc(F)cc1)N1CCN(CCO)CC1` (stereo not drawn), the INHIBITION turned out to be -133%.

Regarding `O=C(O)CCCC(=O)Nc1cnn(COc2ccc(F)cc2Cl)c1`, the INHIBITION is -39.2%.

`Cc1cccc(-c2nccnc2C2CCN(C)CC2)c1C`: the INHIBITION is recorded as 54.2%.

`N[C@H]1CN(S(=O)(=O)c2ccccc2)C[C@@H]1C1CC1`: the INHIBITION amounted to -0.57%.

For the compound `CC(O)CN1CCC(CN(C)C(=O)NC2CC2)CC1` (stereo not drawn), the INHIBITION is -50.7%.

Regarding `N[C@@H]1c2ccccc2C2(CCN(c3ncccc3C(F)(F)F)CC2)[C@H]1O`, the INHIBITION is recorded as -6.42%.

For `Cc1c(CN2CC[C@@H](N3CCC(O)CC3)[C@H](O)C2)[nH]c2ccc(Cl)cc12`, the INHIBITION came to 54.6%.

On to `COCCN1CCO[C@@H]2CN(C(=O)Cc3ccc(F)cc3)CC[C@@H]2C1`, for which the INHIBITION is listed as 12%.

On to `CNCC(=O)N1CCCC(c2nccnc2Oc2cccc(F)c2)C1` (stereo not drawn), for which the INHIBITION is reported as 55.4%.

Consider `CC(=O)NC1CCCN(Cc2ccn(C)c(=O)c2)C1` (stereo not drawn), for which the INHIBITION is listed as -10.7%.

Consider `CC(C(=O)Nc1ccccc1F)S(C)(=O)=O` (stereo not drawn), for which the INHIBITION is -75.4%.

As for `OC1CCN(c2ccnc(NCCc3ccccc3Cl)n2)CC1`, the INHIBITION is given as -50.8%.

With `c1cnc(N2CC3(CCN(C4CCOC4)CC3)c3ccccc32)nc1` (stereo not drawn), the INHIBITION is reported as -101%.

For the compound `CN(Cc1ccccc1-n1cccn1)c1nc(N)nc2c1CCNCC2`, the INHIBITION is given as -13.4%.

As for `CNC(=O)CN1CCOCC2(CCCN(Cc3ccoc3)C2)C1` (stereo not drawn), the INHIBITION is on record as 33.7%.
